# High-throughput results: PubChem, National Center for Advancing Translational Sciences (NCATS)
# This is a sample that favours compounds with a hit; in the whole collection about 21% have one here.
# VP16 counter: VP16 counterscreen qHTS for inhibitors of ROR gamma transcriptional activity; Drosophila S2 Gal4-VP16 UAS-luciferase, luminescence, 20 h; Potency, µM (series often up to 53.6 µM), without a hit: top-dose activity, negative = inhibition, usual class: inhibitors; hit rate 3.5% among 310,000;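 further: Gal4-VP16 expression switched on by copper sulfate through the metallothionein promoter; potency means the concentration at half of the fitted maximal effect; nearly all actives have a fitted effect of over 50% in size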
# ELG1 DNA repair: qHTS screen for small molecules that inhibit ELG1-dependent DNA repair in human embryonic kidney (HEK293T) cells expressing luciferase-tagged ELG1; Potency, µM (series often up to 46.1 µM), for the others: at the highest dose activity change, negative = inhibition, usual class: inhibitors; AID 504467, 2011; hit rate 2.3% among 330,000; HEK293T ELG1-luciferase reporter, luminescence, 16 h; DNA damage induced by 5-fluorouridine; further: potency means the concentration at half of the fitted maximal effect; nearly all actives have a fitted effect of over 55% in size
#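 HEK293T cells expressing luciferase-tagged ELG1 (2,000/well) received 5-Fluorouridine plus compound or DMSO for 16 hr at 37 °C. Luciferase was read by ONE-Glo luminescence after 30 min at room temperature.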
# IL-1B inflam inh: qHTS for Inhibitors of Inflammasome Signaling: IL-1-beta AlphaLISA Primary Screen | hit rate 4.7% among 360,000 | AID 743279, 2014 | THP-1 LPS/ATP IL-1B secretion, AlphaLISA, 16 h; active compounds read low | activity change, % at 57.5 µM; in the data active means activity change below about -50%; inconclusive means mostly about -30% to -49%
#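 THP-1 cells pretreated 1 hr with compounds (up to 57.5 uM final), then stimulated with LPS (250 ng/mL final) plus ATP (1.25 mM final); secreted IL-1B measured by AlphaLISA after 16 hr, decreased signal indicating inhibition.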
# DT40 TDP1 CPT: qHTS for Inhibitors of human tyrosyl-DNA phosphodiesterase 1 (TDP1): qHTS in cells in presence of CPT; chicken DT40 Tdp1-/-;hTDP1 cells + 20 nM CPT, ATP luminescence, 48 h; AID 686979, 2013; Potency, µM (top dose mostly 46.2 µM), for inactives: at the top dose activity change, negative = growth inhibition, hits mostly inhibitors; hit rate 12% among 420,000; further: potency means the concentration at half of the fitted maximal effect; nearly all actives have a fitted effect of over 55% in size
#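 Chicken DT40 Tdp1-/- cells stably complemented with human TDP1 were seeded at 400 cells/well in medium containing 20 nM camptothecin, exposed to pin-transferred compounds, and grown at 37 °C for at least 48 hr. Viability was read as ATP luminescence.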
# DT40 TDP1 no CPT: qHTS for Inhibitors of human tyrosyl-DNA phosphodiesterase 1 (TDP1): qHTS in cells in absence of CPT; DT40 Tdp1-/- hTDP1 cells, no CPT, ATP luminescence, 48 h; Potency, µM (top dose mostly 46.2 µM), for the others: at the top dose activity change, negative = growth inhibition, most hits filed as inhibitors; hit rate 15% among 420,000; further: potency means the concentration at half of the fitted maximal effect; nearly all actives have a fitted effect of over 55% in size
#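 Seeded 400 DT40-hTDP1 cells/well (vehicle DMSO, no 20 nM CPT); pinned compounds; ≥48 hr at 37 °C; CellTiter-Glo luminescence as viability measure.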
# RORgamma inh: qHTS for inhibitors of ROR gamma transcriptional activity; hit rate 5.4% among 310,000; AID 2551, 2010; Drosophila S2 Gal4-RORgamma UAS-luciferase reporter, 20 h; Nuclear receptor ROR-gamma (Mus musculus), P51450; Potency, µM (highest dose often 53.6 µM), without a hit: at the highest dose activity change, negative = inhibition, actives largely listed as inhibitors; further: potency means the concentration at half of the fitted maximal effect; nearly all actives have a fitted effect of over 60% in size
# Target sequence (P51450 whole entry, looked up, the tested form may be a part): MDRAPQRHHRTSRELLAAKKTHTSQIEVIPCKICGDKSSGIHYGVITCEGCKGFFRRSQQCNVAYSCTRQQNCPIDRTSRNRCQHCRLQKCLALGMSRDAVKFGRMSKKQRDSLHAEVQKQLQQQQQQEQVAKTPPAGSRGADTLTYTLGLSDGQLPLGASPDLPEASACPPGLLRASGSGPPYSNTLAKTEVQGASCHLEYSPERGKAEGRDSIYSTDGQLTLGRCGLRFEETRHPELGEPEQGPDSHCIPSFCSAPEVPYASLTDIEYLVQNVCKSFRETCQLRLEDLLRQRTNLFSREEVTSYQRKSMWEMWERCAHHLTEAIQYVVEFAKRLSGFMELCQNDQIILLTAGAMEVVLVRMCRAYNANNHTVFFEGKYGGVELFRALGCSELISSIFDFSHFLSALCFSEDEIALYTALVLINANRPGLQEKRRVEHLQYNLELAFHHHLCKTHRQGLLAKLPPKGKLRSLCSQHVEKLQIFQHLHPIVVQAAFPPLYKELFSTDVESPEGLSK
#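 ROR gamma transcriptional activity was tracked as Gal4-UAS luciferase output in stably transfected Drosophila Schneider cells, with compound added 1 hr before 700 uM copper sulfate induction and a 20 hr ambient-temperature incubation.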
# Starred values were filed as active, the others as inactive; ? = inconclusive; · = no result shown; [ ] = remark or other dose. Unless noted, the call rests on the fitted dose curve; in most records, active means well fitted curve in the direction sought with a large enough effect; inconclusive means small, poorly fitted or top-dose-only effect, or another doubt; inactive means no such curve, though single readings can be large; an effect the other way counts as inactive or inconclusive. On the % scale 0 is the no-effect control and ±100 the full control effect.
SMILES,VP16 counter,ELG1 DNA repair,IL-1B inflam inh,DT40 TDP1 CPT,DT40 TDP1 no CPT,RORgamma inh
CCCN=C(N)/C(C(=O)OCC)=C(\O)c1ccc(OC)cc1,1.4%,-22.8%,-9.1,-9.9%,-9.3%,25.0%
CC(C(=O)Nc1ccc(C(F)(F)F)cc1)N(C)CC(=O)N1CCN(Cc2ccccc2)CC1 (stereo unspecified),·,?,-51.3*,?,?,·
COC(=O)C1=C(C)NC(C)=C(C(=O)OC)C1C(=O)OCC(=O)NC1CCCCC1C (stereo unspecified),·,·,-0.6,-12.6%,-5.2%,·
OCCCNc1ncnc2c1ncn2[C@H]1CN(Cc2ccncc2)C[C@@H](CO)O1,·,·,24.2,18.7%,0.8%,·
COc1ccc(S(=O)(=O)N(C)c2ccc(C(=O)N3CCN(c4ccccc4)CC3)cc2)cc1OC,-20.2%,13µM*,-25.6,14.6µM*,16.4µM*,33.9%
Cn1nc(C(C)(C)C)cc1C(=O)NNC(=O)c1ccc(C(F)(F)F)cc1,?,7.3µM*,14.5,?,?,-9.9%
Cc1cccc(OCCCc2c(C)n[nH]c2C)c1,-1.5%,-16.7%,5.6,-29.2%,-16.4%,11.2µM*
O=c1c2cc(Br)ccc2nc(-c2ccc(Cl)cc2)n1O,0.2%,?,7.4,?,?,27.7%
c1cncc(-c2csc(NCc3ccco3)n2)c1,3.1%,?,12.9,-18.8%,-28.6%,21.1%
Cc1ccc(CNC(=O)Nc2nnc([C@@H]3C[C@H](O)[C@@H](CO)O3)s2)cc1,·,·,-0.6,-7.6%,-18.0%,·
CC(=O)c1ccc(NC(=S)N2CCCC(C(F)(F)F)C2)cc1 (stereo unspecified),14.9%,8.7%,7.9,7.0%,-5.0%,-12.8%
O=C(CSc1ccc(-c2cccs2)nn1)N1CCCCCC1,28.8%,?,0.0,?,23.1µM*,?
CCCCCNS(=O)(=O)c1ccc(N2CCCCS2(=O)=O)cc1,·,·,·,16.4µM*,18.4µM*,·
CC(=O)c1c(C)oc2ccc(OCc3ccccc3)cc12,-14.4%,?,11.8,1.5%,7.8%,0.0%
Cc1ccc(C(=O)N/N=C/c2c(O)ccc3ccccc23)cn1,7.08µM*,?,95.5,3.26µM*,2.91µM*,5.01µM*
CCOc1cccc2sc(N(CCN(C)C)C(=O)c3cc4ccccc4cc3OC)nc12,-29.5%,?,-57.7*,23.1µM*,?,0.0%
CO[C@@H]1COC(=O)[C@H]2CCCN2C(=O)[C@@H](C)COC(=O)C/C=C\[C@H]1C,-14.7%[10 µM],·,·,·,·,3.5%[10 µM]
COc1ccc(C)cc1NC(=O)c1cccc(C(=O)Nc2cc(C)ccc2OC)c1,-7.9%,?,?,14.6µM*,10.3µM*,?
O=C(Cc1ccc(Cl)cc1)Nc1nnc2n1CCS2,·,·,·,-18.1%,-13.4%,·
Cc1ccc(C)c(NC(=O)c2sc(Cl)nc2C)c1,8.1%,2.7%,-58.1*,-2.1%,10.3%,4.8%
Cc1ccc(N2C(=O)CC(Sc3ncccn3)C2=O)cc1C (stereo unspecified),?,-9.0%,-6.8,?,?,12.6µM*
Cc1ccc(OC(C)C(=O)N2CCCc3ccccc32)cc1 (stereo unspecified),11.4%,7.7%,-8.3,?,25.9µM*,19.8%
Cc1ccc(SCc2nc(-c3ccncc3)no2)cc1,7.2%,12.2%,-7.5,5.8µM*,13µM*,36.8%
CN(Cc1ccc(C#CCCO)cc1)CC1CCCN(CCc2ccc(Cl)cc2)C1 (stereo unspecified),2.4%,-6.7%,-28.6,18.4µM*,14.6µM*,-32.2%
C[C@H](NC(=O)C1CCN(S(=O)(=O)c2ccccc2)CC1)C(=O)NCc1ccncc1,·,·,-4.4,-9.9%,0.1%,·
COCCNC(=O)c1c[nH]c2ccc(S(=O)(=O)Nc3ccccc3F)cc2c1=O,1.2%,-4.1%,-1.4,-21.0%,-0.6%,-0.7%
CCOc1ccc(N2C(=O)CC(Sc3nc(C)cc(C)n3)C2=O)cc1 (stereo unspecified),3.4%,0.9%,35.7,-20.0%,1.3%,0.1%[10 µM]
